Each structure is given as a SMILES string. The source made the active and inactive calls.

The experiment is described as follows: plasmodial surface anion channel blockers, osmotic lysis – cell-based, P. falciparum Indochina, OD700, 18 h, primary screen (AID 1157). The settings on record: P. falciparum Indochina infected erythrocytes, osmotic lysis OD700, 18 h; higher = more signal, called active from +8 up or from −8 down.
On to `COC(=O)[C@@]1(Cc2ccc(OC)cc2)[C@H]2c3cc(C(=O)N4CCCC4)n(CCO)c3C[C@H]2CN1C(=O)c1ccccc1`, for which the z-score was 0.815 (inactive).

Take `[N-]=[N+]=Nc1ccccc1C[C@]1(C(=O)N2CCOCC2)COC(c2ccc(OCCCO)cc2)=N1`: the z-score was -0.779 (inactive).

For the molecule `O=C1C2C=CC(C(O)c3ccco3)N(Nc3ccccc3F)C2C(=O)N1c1ccccc1` (configuration not stated), the z-score was 0.975 (inactive).

In the case of `CCCCCN1CC=CC23O[C@@H]4/C=C\CCCOC(=O)C4[C@H]2C(=O)N(C(C)CO)[C@@H]3C1=O` (some centres not stated), the z-score was 0.503 (inactive).

Consider `COC(=O)c1c(CC[C@@H](CO)NC(=O)N2CCC[C@H]2Cn2cc(C3(O)CCCCC3)nn2)oc(C(C)=O)c1C(=O)OC`, for which the z-score was 0.163 (inactive).

As to `CCCCNC(=O)c1ccc(C#CC(C)(C)C)c(OC(C)=O)c1`, the z-score is 0.181 (inactive).

Turning to `COc1ccccc1CN1C(=O)c2ccccc2[C@](Cc2ccccc2I)(C(=O)O)[C@@H]1c1ccc(CO)cc1`, the z-score is 0.426 (inactive).

These data come from PubChem BioAssay.
